According to PubChem BioAssay (NCI):
“And” between values parts separate entries of the source, which are not always exact repeats. Equal entries are not always repeated. About 83,000 compounds went through this panel and 20% of them were active in at least one assay; those are over-represented in the sample as a whole.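 How to read the values: 0–100, growth inhibition (40 = 60% inhibited); 0, no net growth; -100 to 0, cell death (-40 = 40% of starting cells died; -100 = all dead).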 The source made the active and inactive calls. How the source made its calls: active means growth percent below 10; inactive means the rest.

Assays:
Experiment in all cases: NCI-60 one-dose screen, 48 h (100 = growth as untreated, 0 = no growth, -100 = all killed)
Conditions in all cases: 10 µM unless noted
HCT-15 colon = system: HCT-15 colon
HT29 colon = system: HT29 colon
SNB-75 CNS = system: SNB-75 CNS
SNB-19 CNS = system: SNB-19 CNS
U251 CNS = system: U251 CNS
PC-3 prostate = system: PC-3 prostate
SK-MEL-5 melanoma = system: SK-MEL-5 melanoma
UACC-62 melanoma = system: UACC-62 melanoma
LOX IMVI melanoma = system: LOX IMVI melanoma
SK-MEL-28 melanoma = system: SK-MEL-28 melanoma
SK-MEL-2 melanoma = system: SK-MEL-2 melanoma
EKVX NSCLC = system: EKVX NSCLC
SN12C renal = system: SN12C renal
UO-31 renal = system: UO-31 renal
TK-10 renal = system: TK-10 renal
ACHN renal = system: ACHN renal
CAKI-1 renal = system: CAKI-1 renal
A498 renal = system: A498 renal
CCRF-CEM leukemia = system: CCRF-CEM leukemia
MOLT-4 leukemia = system: MOLT-4 leukemia

Measured: growth

O=S(=O)(Nc1ccc(F)cc1)c1ccc(-c2cnc(C3CC3)o2)cc1
active: HT29 colon 7.98% | SNB-75 CNS 0.813%
inactive: HCT-15 colon 19.9% | SNB-19 CNS 29.7% | U251 CNS 21% | PC-3 prostate 31.2% | SK-MEL-5 melanoma 25.5% | UACC-62 melanoma 27.5% | LOX IMVI melanoma 51.5% | SK-MEL-28 melanoma 56.2% | SK-MEL-2 melanoma 12.8% | EKVX NSCLC 44.4% | SN12C renal 35.5% | UO-31 renal 36.3% | TK-10 renal 32.4% | ACHN renal 32% | CAKI-1 renal 36.3% | A498 renal 14.1% | CCRF-CEM leukemia 10.5% | MOLT-4 leukemia 12.7%

Cc1cc(N2CCCCC2)nc(NCc2cc(Nc3ccnc4cc(Cl)ccc34)ccc2F)n1
inactive: SNB-19 CNS 40.9% | PC-3 prostate 17.4% | EKVX NSCLC 38.6% | CAKI-1 renal 19.1%
active: HCT-15 colon -55.1% | HT29 colon -58.4% | SNB-75 CNS -37.1% | U251 CNS -90.9% | SK-MEL-5 melanoma -96.3% | UACC-62 melanoma -80.7% | LOX IMVI melanoma -79.2% | SK-MEL-28 melanoma -73.8% | SK-MEL-2 melanoma -42.7% | SN12C renal -71% | UO-31 renal -46.9% | TK-10 renal -21.5% | ACHN renal -82% | A498 renal -17.3% | CCRF-CEM leukemia -19.2% | MOLT-4 leukemia -24.8%

CCCCC(NC(=O)CN1C(=O)/C(=C/C(C)=C/c2ccccc2)SC1=S)C(=O)O (stereo not given)
inactive: HCT-15 colon 108% | HT29 colon 120% | SNB-75 CNS 98.7% | SNB-19 CNS 95.7% | U251 CNS 110% | PC-3 prostate 107% | SK-MEL-5 melanoma 101% | UACC-62 melanoma 92.7% | LOX IMVI melanoma 94.7% | SK-MEL-28 melanoma 104% | SK-MEL-2 melanoma 113% | EKVX NSCLC 98.6% | SN12C renal 95.5% | UO-31 renal 82.9% | TK-10 renal 104% | ACHN renal 97.2% | CAKI-1 renal 89.2% | A498 renal 68% | CCRF-CEM leukemia 105% | MOLT-4 leukemia 118%

O=C(Nc1ccccc1C(=O)N/N=C(\c1ccccc1)c1ccccn1)c1ccccc1
inactive: HCT-15 colon 25.7% | HT29 colon 22.1% | SNB-75 CNS 64% | SNB-19 CNS 27.9% | U251 CNS 10.8% | PC-3 prostate 43.7% | LOX IMVI melanoma 14.5% | SK-MEL-28 melanoma 31.9% | SK-MEL-2 melanoma 30.2% | EKVX NSCLC 10.1% | SN12C renal 25.4% | TK-10 renal 47.4% | ACHN renal 13.6% | CAKI-1 renal 16.9% | A498 renal 16.5%
active: SK-MEL-5 melanoma -20.9% | UACC-62 melanoma -10.4% | UO-31 renal 8.85% | CCRF-CEM leukemia -2.61% | MOLT-4 leukemia 2.47%

O=C(Nc1ccc2ccccc2c1)c1cc2ccccc2cc1O
inactive: HCT-15 colon 85.9% | HT29 colon 98.9% | SNB-75 CNS 103% | SNB-19 CNS 97.9% | U251 CNS 87.2% | PC-3 prostate 78% | SK-MEL-5 melanoma 86.7% | UACC-62 melanoma 72.5% | LOX IMVI melanoma 94.4% | SK-MEL-28 melanoma 89.1% | SK-MEL-2 melanoma 79.3% | EKVX NSCLC 99.7% | SN12C renal 89.2% | UO-31 renal 58.8% | TK-10 renal 103% | ACHN renal 89.2% | CAKI-1 renal 87.1% | A498 renal 90.4% | CCRF-CEM leukemia 75% | MOLT-4 leukemia 82.2%

Cn1cc(-c2nonc2-c2cn(C)c3ccc(Br)cc23)c2ccccc21
inactive: HCT-15 colon 26.1% | SNB-19 CNS 27.6% | U251 CNS 23.3% | PC-3 prostate 32% | SK-MEL-5 melanoma 37.2% | UACC-62 melanoma 21.8% | LOX IMVI melanoma 31.2% | SK-MEL-28 melanoma 55.9% | SK-MEL-2 melanoma 33.5% | EKVX NSCLC 48.6% | SN12C renal 37.1% | UO-31 renal 32.3% | TK-10 renal 60.7% | ACHN renal 33.5% | CAKI-1 renal 25.8% | CCRF-CEM leukemia 15.5% | MOLT-4 leukemia 27.2%
active: HT29 colon 9.17% | SNB-75 CNS -0.37% | A498 renal -5.37%

COc1ccc(C(CC(=O)c2ccc3c(c2)OCO3)C(=O)O)cc1OC (stereo not given)
inactive: HCT-15 colon 122% and 109% | HT29 colon 103% and 96.3% | SNB-75 CNS 110% and 88.3% | SNB-19 CNS 110% and 97.6% | U251 CNS 102% | PC-3 prostate 87.4% and 105% | SK-MEL-5 melanoma 108% and 102% | UACC-62 melanoma 111% and 112% | LOX IMVI melanoma 95.6% and 98.4% | SK-MEL-28 melanoma 122% and 106% | SK-MEL-2 melanoma 114% and 87.8% | EKVX NSCLC 99.9% | SN12C renal 98% and 102% | UO-31 renal 113% and 83.3% | TK-10 renal 109% and 108% | ACHN renal 118% and 98.7% | CAKI-1 renal 91.4% and 95.3% | A498 renal 104% and 106% | CCRF-CEM leukemia 96% and 97.5% | MOLT-4 leukemia 108% and 96.1%

Cc1ccc(NC(=O)N/C(N)=N/c2nc(=O)c3ccccc3s2)cc1
active: CCRF-CEM leukemia -23%
inactive: HCT-15 colon 104% | HT29 colon 103% | SNB-75 CNS 83.1% | SNB-19 CNS 93% | U251 CNS 99.7% | PC-3 prostate 101% | SK-MEL-5 melanoma 93.4% | UACC-62 melanoma 83% | LOX IMVI melanoma 104% | SK-MEL-28 melanoma 102% | SK-MEL-2 melanoma 106% | EKVX NSCLC 93.7% | SN12C renal 93.8% | UO-31 renal 90.4% | TK-10 renal 116% | ACHN renal 102% | CAKI-1 renal 86.9% | A498 renal 63% | MOLT-4 leukemia 99.8%

O=C(Nc1ccc(Cl)c(Cl)c1)Nc1ccc(Cl)c(Cl)c1
active: HT29 colon -82.6% and 7.52% | LOX IMVI melanoma -89.4% and 9.39% | UO-31 renal -88.8% and -9.62% | ACHN renal -85.8% and 7.07% | CAKI-1 renal -90.8% and -2.12% | A498 renal -90.1% and -0.946%
-78.9% (active) and 45.5% (inactive): SK-MEL-2 melanoma
-28.5% (active) and 20.8% (inactive): MOLT-4 leukemia
-83.4% (active) and 14.8% (inactive): SN12C renal
-96.9% (active) and 35.3% (inactive): TK-10 renal
-80.2% (active) and 11.1% (inactive): PC-3 prostate
-94.2% (active) and 38.3% (inactive): SNB-75 CNS
-78.8% (active) and 34.9% (inactive): SK-MEL-28 melanoma
-16.7% (active) and 18.2% (inactive): HCT-15 colon
-14% (active) and 21.4% (inactive): CCRF-CEM leukemia
-84.3% (active) and 13.3% (inactive): U251 CNS
-97.2% (active) and 34.6% (inactive): SK-MEL-5 melanoma
-89.2% (active) and 12.2% (inactive): UACC-62 melanoma
-62% (active) and 26.5% (inactive): SNB-19 CNS
inactive: EKVX NSCLC 23.1%

CCN(CC)CCCN1C(=O)c2c(c(C)c3c(oc4cc(OC)ccc43)c2C)C1=O
active: SK-MEL-28 melanoma -82.6%
inactive: HCT-15 colon 80.6% | HT29 colon 86.9% | SNB-75 CNS 146% | SNB-19 CNS 99.1% | U251 CNS 103% | PC-3 prostate 85.3% | SK-MEL-5 melanoma 77.6% | UACC-62 melanoma 102% | LOX IMVI melanoma 87.7% | SK-MEL-2 melanoma 112% | EKVX NSCLC 99.3% | SN12C renal 89.1% | UO-31 renal 67.4% | TK-10 renal 112% | ACHN renal 63.1% | CAKI-1 renal 93.2% | A498 renal 97.7% | CCRF-CEM leukemia 61% | MOLT-4 leukemia 93.9%

CC1=CC=C(NC(=O)/C=C/c2ccccc2)CC1Nc1nccc(-c2cccnc2)n1 (stereo not given)
active: SNB-75 CNS 8.46% | SK-MEL-5 melanoma -42.9%
inactive: HCT-15 colon 14.6% | HT29 colon 13.6% | SNB-19 CNS 66.8% | U251 CNS 38.1% | PC-3 prostate 25.2% | UACC-62 melanoma 37.9% | LOX IMVI melanoma 41.3% | SK-MEL-28 melanoma 35.3% | SK-MEL-2 melanoma 28.2% | EKVX NSCLC 67.4% | SN12C renal 50.3% | UO-31 renal 65.2% | TK-10 renal 107% | ACHN renal 50.3% | CAKI-1 renal 32.5% | A498 renal 24.7% | CCRF-CEM leukemia 19.4% | MOLT-4 leukemia 26%

CCCn1nc(C(=O)N2CCCCC2)c2c1CCC(N1CCC(c3ccncc3)CC1)C2 (stereo not given)
inactive: HCT-15 colon 105% | HT29 colon 100% | SNB-75 CNS 96.1% | SNB-19 CNS 102% | U251 CNS 101% | PC-3 prostate 101% | SK-MEL-5 melanoma 102% | UACC-62 melanoma 112% | LOX IMVI melanoma 98.1% | SK-MEL-28 melanoma 115% | SK-MEL-2 melanoma 105% | EKVX NSCLC 100% | SN12C renal 118% | UO-31 renal 92.7% | TK-10 renal 101% | ACHN renal 105% | CAKI-1 renal 95.8% | A498 renal 109% | CCRF-CEM leukemia 101% | MOLT-4 leukemia 108%

O=C(NCCCN1CCCCC1)c1ccc(-c2nc3ccc4[nH]ncc4c3c3c2CCCC3)cc1
active: A498 renal -10%
inactive: HCT-15 colon 58.4% | HT29 colon 50.7% | SNB-75 CNS 17.6% | SNB-19 CNS 78.2% | U251 CNS 66.7% | PC-3 prostate 29% | SK-MEL-5 melanoma 76.2% | UACC-62 melanoma 62.6% | LOX IMVI melanoma 48.3% | SK-MEL-28 melanoma 72.2% | SK-MEL-2 melanoma 81.4% | EKVX NSCLC 67.4% | SN12C renal 50.4% | UO-31 renal 54.4% | TK-10 renal 43.7% | ACHN renal 27.4% | CAKI-1 renal 10.9% | CCRF-CEM leukemia 21.6% | MOLT-4 leukemia 18.4%
